# Shown is part of a subset that was picked to be rich in the strongest signals.
# B1: CM2 (Cordyceps militaris) (protein)
# chain: MEIAEQNVGKSCAIVNLIPPKEGSNIWTAKQVTIARNLPPNRGTGRHQIDWSFGPVKVTGYVDTTNWEIGVTVSIMGIDLGTVYGNLRDGVVLNVDLFLAKGQVRFYLKNGNEVWVHLSVEIRFDGKFEGDYKIITV
# Assays:
# Assay in all cases: glycan array binding signal (z-score within array); higher = stronger binding
# Conditions in all cases: glycan notation: IUPAC condensed, linker removed
# [1] = target: Fuc(a1-2)Gal(b1-3)GalNAc(b1-4)[Neu5Ac(a2-3)]Gal(b1-4)Glc
# How it was run: (§1)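 Glycan array binding is given as a within-array Z-score, which can be read as non-binding when negative. The arrays, 3228 of them, came from the Consortium for Functional Glycomics database and were retained only where the protein sequence was available. Z-scores were averaged across arrays of the same protein sequence at different concentrations or buffers and across linkers.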
# Fuc(a1-2)Gal(b1-4)Glc6S = target: Fuc(a1-2)Gal(b1-4)Glc6S
# How it was run: as §1
# [2] = target: Fuc(a1-2)[Gal(a1-3)]Gal(b1-4)[Fuc(a1-3)]GlcNAc
# How it was run: as §1
# [3] = target: Fuc(a1-2)[GalNAc(a1-3)]Gal(b1-3)GlcNAc
# How it was run: as §1
# [4] = target: Fuc(a1-2)[GalNAc(a1-3)]Gal(b1-3)GlcNAc(b1-3)GalNAc
# How it was run: as §1
# [5] = target: Fuc(a1-2)[GalNAc(a1-3)]Gal(b1-4)GlcNAc(b1-2)Man(a1-3)[Fuc(a1-2)[GalNAc(a1-3)]Gal(b1-4)GlcNAc(b1-2)Man(a1-6)]Man(b1-4)GlcNAc(b1-4)[Fuc(a1-6)]GlcNAc
# How it was run: as §1
# [6] = target: Fuc(a1-3)[Gal(b1-4)]GlcNAc
# How it was run: as §1
# [7] = target: Gal(a1-3)Gal(b1-3)GlcNAc(b1-2)Man(a1-3)[Gal(a1-3)Gal(b1-3)GlcNAc(b1-2)Man(a1-6)]Man(b1-4)GlcNAc(b1-4)GlcNAc
# How it was run: as §1
# [8] = target: Gal(a1-3)Gal(b1-4)GlcNAc(b1-6)GalNAc
# How it was run: as §1
# [9] = target: Gal(b1-3)GlcNAc(b1-3)Gal(b1-4)GlcNAc(b1-2)[Gal(b1-3)GlcNAc(b1-3)Gal(b1-4)GlcNAc(b1-6)]Man(a1-6)[Gal(b1-3)GlcNAc(b1-3)Gal(b1-4)GlcNAc(b1-2)Man(a1-3)]Man(b1-4)GlcNAc(b1-4)[Fuc(a1-6)]GlcNAc
# How it was run: as §1
# [10] = target: Gal(b1-3)[Fuc(a1-4)]GlcNAc(b1-6)GalNAc
# How it was run: as §1
# [11] = target: Gal(b1-3)[Neu5Ac(b2-6)]GalNAc
# How it was run: as §1
# [12] = target: Gal(b1-4)GlcNAc(b1-2)Man(a1-3)[Gal(b1-4)GlcNAc(b1-2)Man(a1-6)]Man(b1-4)GlcNAc(b1-4)GlcNAc
# How it was run: as §1
# [13] = target: Gal(b1-4)GlcNAc(b1-3)Gal(b1-4)GlcNAc(b1-2)[Gal(b1-4)GlcNAc(b1-3)Gal(b1-4)GlcNAc(b1-6)]Man(a1-6)[Gal(b1-4)GlcNAc(b1-3)Gal(b1-4)GlcNAc(b1-2)Man(a1-3)]Man(b1-4)GlcNAc(b1-4)[Fuc(a1-6)]GlcNAc
# How it was run: as §1
# [14] = target: Gal(b1-4)GlcNAc(b1-3)Gal(b1-4)GlcNAc(b1-3)Gal(b1-4)GlcNAc(b1-2)Man(a1-3)[Gal(b1-4)GlcNAc(b1-3)Gal(b1-4)GlcNAc(b1-3)Gal(b1-4)GlcNAc(b1-2)Man(a1-6)]Man(b1-4)GlcNAc(b1-4)[Fuc(a1-6)]GlcNAc
# How it was run: as §1
# [15] = target: Gal(b1-4)GlcNAc(b1-3)Gal(b1-4)GlcNAc(b1-3)Gal(b1-4)GlcNAc(b1-3)Gal(b1-4)GlcNAc(b1-2)[Gal(b1-4)GlcNAc(b1-3)Gal(b1-4)GlcNAc(b1-3)Gal(b1-4)GlcNAc(b1-3)Gal(b1-4)GlcNAc(b1-6)]Man(a1-6)[Gal(b1-4)GlcNAc(b1-3)Gal(b1-4)GlcNAc(b1-3)Gal(b1-4)GlcNAc(b1-3)Gal(b1-4)GlcNAc(b1-2)Man(a1-3)]Man(b1-4)GlcNAc(b1-4)[Fuc(a1-6)]GlcNAc
# How it was run: as §1
# Gal3S(b1-3)GlcNAc = target: Gal3S(b1-3)GlcNAc
# How it was run: as §1
# Gal3S6S(b1-4)GlcNAc6S = target: Gal3S6S(b1-4)GlcNAc6S
# How it was run: as §1
# Gal6S(b1-3)GlcNAc = target: Gal6S(b1-3)GlcNAc
# How it was run: as §1
# [16] = target: GlcA3S(b1-3)Gal(b1-4)GlcNAc(b1-3)Gal(b1-4)Glc
# How it was run: as §1
# [17] = target: GlcNAc(b1-3)Gal(b1-4)GlcNAc(b1-2)Man(a1-3)[GlcNAc(b1-3)Gal(b1-4)GlcNAc(b1-2)Man(a1-6)]Man(b1-4)GlcNAc(b1-4)[Fuc(a1-6)]GlcNAc
# How it was run: as §1
# [18] = target: GlcNAc(b1-3)Gal(b1-4)GlcNAc(b1-3)Gal(b1-4)GlcNAc(b1-2)[GlcNAc(b1-3)Gal(b1-4)GlcNAc(b1-3)Gal(b1-4)GlcNAc(b1-6)]Man(a1-6)[GlcNAc(b1-3)Gal(b1-4)GlcNAc(b1-3)Gal(b1-4)GlcNAc(b1-2)Man(a1-3)]Man(b1-4)GlcNAc(b1-4)[Fuc(a1-6)]GlcNAc
# How it was run: as §1
# [19] = target: GlcNAc(b1-3)Gal(b1-4)GlcNAc(b1-3)Gal(b1-4)GlcNAc(b1-3)Gal(b1-4)GlcNAc(b1-2)Man(a1-3)[GlcNAc(b1-3)Gal(b1-4)GlcNAc(b1-3)Gal(b1-4)GlcNAc(b1-3)Gal(b1-4)GlcNAc(b1-2)Man(a1-6)]Man(b1-4)GlcNAc(b1-4)GlcNAc
# How it was run: as §1
# GlcNAc(b1-3)GalNAc = target: GlcNAc(b1-3)GalNAc
# How it was run: as §1
# [20] = target: Kdn(a2-3)Gal(b1-4)[Fuc(a1-3)]GlcNAc
# How it was run: as §1
# [21] = target: Man(a1-2)Man(a1-3)[Man(a1-2)Man(a1-6)]Man(a1-6)[Man(a1-2)Man(a1-2)Man(a1-3)]Man
# How it was run: as §1
# [22] = target: Man(a1-3)[Man(a1-6)]Man(a1-6)[Man(a1-2)Man(a1-3)]Man(b1-4)GlcNAc(b1-4)GlcNAc
# How it was run: as §1
# [23] = target: Neu5Ac(a2-3)Gal(b1-3)GlcNAc(b1-2)Man(a1-3)[GlcNAc(b1-4)][Neu5Ac(a2-3)Gal(b1-3)GlcNAc(b1-2)Man(a1-6)]Man(b1-4)GlcNAc(b1-4)GlcNAc
# How it was run: as §1
# [24] = target: Neu5Ac(a2-3)Gal(b1-3)]Neu5Ac(a2-3)Gal(b1-4)]GlcNAc
# How it was run: as §1
# [25] = target: Neu5Ac(a2-3)Gal(b1-4)GlcNAc(b1-2)Man(a1-3)[Neu5Ac(a2-6)Gal(b1-4)GlcNAc(b1-2)Man(a1-6)]Man(b1-4)GlcNAc(b1-4)GlcNAc
# How it was run: as §1
binder,measurement,setting,value
B1,glycan array binding signal (z-score),[1],0.28
same,glycan array binding signal (z-score),Fuc(a1-2)Gal(b1-4)Glc6S,-0.639
same,glycan array binding signal (z-score),[2],1.81
same,glycan array binding signal (z-score),[3],1.61
same,glycan array binding signal (z-score),[4],1.29
same,glycan array binding signal (z-score),[5],0.394
same,glycan array binding signal (z-score),[6],0.057
same,glycan array binding signal (z-score),[7],-0.635
same,glycan array binding signal (z-score),[8],-0.847
same,glycan array binding signal (z-score),[9],0.677
same,glycan array binding signal (z-score),[10],0.038
same,glycan array binding signal (z-score),[11],0.422
same,glycan array binding signal (z-score),[12],-1.28
same,glycan array binding signal (z-score),[13],2.29
same,glycan array binding signal (z-score),[14],3.05
same,glycan array binding signal (z-score),[15],1.2
same,glycan array binding signal (z-score),Gal3S(b1-3)GlcNAc,0.015
same,glycan array binding signal (z-score),Gal3S6S(b1-4)GlcNAc6S,3.73
same,glycan array binding signal (z-score),Gal6S(b1-3)GlcNAc,-0.595
same,glycan array binding signal (z-score),[16],0.06
same,glycan array binding signal (z-score),[17],2.3
same,glycan array binding signal (z-score),[18],3.55
same,glycan array binding signal (z-score),[19],-0.287
same,glycan array binding signal (z-score),GlcNAc(b1-3)GalNAc,-0.452
same,glycan array binding signal (z-score),[20],0.801
same,glycan array binding signal (z-score),[21],2.53
same,glycan array binding signal (z-score),[22],2.43
same,glycan array binding signal (z-score),[23],1.74
same,glycan array binding signal (z-score),[24],3.98
same,glycan array binding signal (z-score),[25],0.37
